The text below walks through data of PubChem BioAssay AID1986 (Sanford-Burnham Center for Chemical Genomics, 2009).

The test can be described thus: inhibitors of HIV fusion peptide binding, primary screen, biochemical, uHTS, fluorescence dequenching (AID 1986). The note with it: cell-free peptide binding, 30 min, stronger effect = higher value.
The mark [1] stands for this setting: measured here: repeat confirmation average inhibition, at 18.6 µM.

About 890 (0.31%) of roughly 290,000 compounds were called active. Rule as the data show it: active = inhibition mostly above about 52% (no sharp cut-off); inactive = mostly below about 76%. The sample as a whole holds a higher share of actives than the screen did.

For orientation: inhibition means the drop in the measured response relative to a control, in per cent.

As for `CCOc1cc(-c2nc(-c3ccncc3)no2)cc(OCC)c1OCC`, the inhibition (at 20 µM) was 0.5% (inactive). Still for that read-out and setting: under `CCn1ncc(Cl)c1C(=O)Nc1cc([N+](=O)[O-])ccc1OC` stands 0.4% (inactive). Still for that read-out and setting: under `COc1ccc(/C=C2\SC(=Nc3ccccc3OC)NC2=O)cc1` stands 7.1% (inactive). Same read-out and setting: the same measure for `COc1ccc(/C=C(\C#N)C(=O)c2c(C)[nH]c3ccccc23)cc1OC`: -1.1% (inactive); for `COc1ccc(C(=O)Nc2cccc(/C=C(\CCC(=O)O)c3nc4ccccc4s3)c2)cc1`: 59.2% (active). For the molecule `COc1cc(/C=C2\S/C(=N/S(=O)(=O)c3ccccc3)NC2=O)c([N+](=O)[O-])cc1OC`, the inhibition runs as follows: (at 20 µM) 59.3% (inactive); under setting [1], 33.8%. For `O=C(O)c1cccc(-c2ccc(/C=c3/sc4nc5ccccc5n4c3=O)o2)c1`, under “at 20 µM”, the inhibition was 78% (active). Same read-out and setting: the same measure for `CCC1=NN2C(=N)/C(=C\c3ccc(SCc4ccco4)o3)C(=O)N=C2S1`: -2.8% (inactive); for `O=C(O)c1ccc(/C=C/c2nc3sc4c(c3c(=O)[nH]2)CCC4)cc1`: 33.6% (inactive); for `COc1ccc2nc(N/C(=N/S(=O)(=O)c3cccs3)c3ccccc3Cl)sc2c1`: 30.6% (inactive). With `Cc1ccc(N=C2NC(=O)/C(=C\c3cccs3)S2)cc1C`, the inhibition (at 20 µM) is 1.6% (inactive). Same read-out and setting: the same measure for `Cc1ccc(-c2nn(-c3ccccc3)cc2/C=C2\SC(=S)N(CCCCCC(=O)O)C2=O)o1`: 82% (active); for `NC(=S)N/N=C/c1ccccc1O`: -1.4% (inactive). On the same count and under the same terms, under `CC(=O)Sc1nc(-c2ccccc2)[nH]c1S(=O)(=O)c1ccc(C)cc1` stands 60.7% (active). Still for that read-out and setting: under `COc1cc2nc(CN3CCN(C(c4ccccc4)c4ccccc4)CC3)[nH]c(=O)c2cc1OC` stands 2.2% (inactive); under `O=C(O)c1cccc(S(=O)(=O)N2CCOCC2)c1`, -1% (inactive). Consider `CC(=O)c1ccc(NC(=O)CCCN2C(=O)/C(=C/C(C)=C/c3ccccc3)SC2=S)cc1`, for which the inhibition (at 20 µM) is 3.3% (inactive). On the same count and under the same terms, under `COc1ccc(/C=C2\C(=O)NCC(=O)N2C)cc1` stands -3.1% (inactive). The same measure, in the same setting: the same measure for `CCOC(=O)C1(Cc2ccccc2)CCCN(Cc2cnn(CC)c2)C1` (stereo not drawn): -1.6% (inactive); for `CC1CCN(c2ccc3nnc(CCC(=O)N4CCN(c5ccccc5F)CC4)n3n2)CC1`: 0.3% (inactive). Take `Cc1ccc(NC(=O)c2ccc(NCCc3ccccc3)c([N+](=O)[O-])c2)cc1F`: the inhibition (at 20 µM) was 2.5% (inactive).

As to `Oc1ccccc1N=Cc1c(O)ccc2ccccc12`, the inhibition (at 20 µM) was 67.4% (active). The same measure, in the same setting: the same measure for `CCC1=NN2C(=N)/C(=C/c3ccc(OS(=O)(=O)c4ccc(C)cc4)c(OC)c3)C(=O)N=C2S1`: 46.6% (inactive). Take `CCOc1cc2c(cc1/C=C/c1noc(C)c1[N+](=O)[O-])OC(C)C2` (stereo not drawn): the inhibition (at 20 µM) is 97.9% (active) and the inhibition under setting [1] was determined as 62.4%.

Take `O=C(O)c1cc(-c2ccco2)nn1-c1ccc(Cl)cc1`: the inhibition was 72.4% (inactive) (at 20 µM) and 4.8% under setting [1]. Regarding `O=C(Nc1ccncc1)C1CC1c1ccccc1` (stereo not drawn), the inhibition (at 20 µM) is -0.2% (inactive). The same measure, in the same setting: under `O=C(CCN1CCc2ccccc2C1)c1ccc2c(c1)OCCO2` stands 1.4% (inactive); under `CC(=O)Nc1ccc(NS(=O)(=O)c2cc([N+](=O)[O-])ccc2C)cc1`, 0.5% (inactive); under `Cn1c(N=Nc2ccc(N3CCOCC3)cc2)[n+](C)c2ccccc21`, -4.1% (inactive). As for `COc1ccc(-c2csc(/C(C#N)=C\c3ccc(O)c([N+](=O)[O-])c3)n2)cc1OC`, the inhibition was 62.9% (inactive) (at 20 µM) and 9.1% under setting [1]. On to `CCOC(=O)c1c(-c2ccc(OC)cc2)csc1/N=C/C1C(=O)CCCC1=O`, for which the inhibition (at 20 µM) was 52.3% (inactive) and the inhibition under setting [1] worked out at 2.2%. With `O=C(O)c1cccc(Cn2c(Cl)c(/C=N/NC(=O)c3cc4ccccc4cc3O)sc2=O)c1`, the inhibition (at 20 µM) is 61.5% (active). On the same count and under the same terms, under `COC(=O)Nc1sc2c(c1C(N)=O)CCC(C)C2` (stereo not drawn) stands 0.2% (inactive). For the molecule `O=S1(=O)C=CC(c2ccccc2)C1` (stereo not drawn), the inhibition (at 20 µM) is 0.2% (inactive).

As to `O=C(O)CCCCCCCC(=O)O`, under “at 20 µM”, the inhibition was -0.3% (inactive). In the case of `COc1ccc2c(Cl)c(C(=O)N/N=C3\CCCC(=O)C3)sc2c1`, where the note is “at 20 µM”, the inhibition is 77.7% (active). Turning to `COc1cc(OC)c(OC)cc1/C=C1\Oc2cc(OCC(=O)N3Cc4ccccc4C[C@H]3C(=O)O)ccc2C1=O`, the inhibition is, setting by setting: (at 20 µM) 123% (active); under setting [1], 106%. For `CCc1c(-c2ccccc2)nc2sc3c(c2c1N)CCCC3`, the inhibition (at 20 µM) was 0.7% (inactive).

On to `Cc1oc2cc3oc(=O)cc(C)c3cc2c1C`, for which the inhibition (at 20 µM) was 1% (inactive). On the same count and under the same terms, the same measure for `Cc1ccccc1CN1C(=O)C(C)S/C1=N/N=C/c1ccco1` (stereo not drawn): 4.6% (inactive). Turning to `O=C(O)c1cc(-c2ccco2)nn1-c1cccc(Cl)c1`, the inhibition (at 20 µM) was 74.3% (active). On the same count and under the same terms, under `Cc1c(C(=O)Nc2cccnc2Cl)oc2ccccc12` stands -1% (inactive). As to `Cc1cc(-c2csc(NC(=O)c3ccc(=O)[nH]c3)n2)c(C)n1Cc1ccccc1`, the inhibition runs as follows: (at 20 µM) 84.8% (inactive); under setting [1], 2.3%. Turning to `CCSc1nnc(-c2sc3nnc(-c4ccccc4)c(-c4ccccc4)c3c2N)o1`, the inhibition (at 20 µM) is 98.4% (active).

Take `CCc1nnc(NS(=O)(=O)c2ccc(NC(=S)NC(=O)/C=C/c3ccc([N+](=O)[O-])cc3)cc2)s1`: the inhibition (at 20 µM) was 25.6% (inactive). On to `O=C1/C(=C\c2ccco2)SC(=S)N1Cc1ccccc1`, for which the inhibition is, setting by setting: (at 20 µM) 66% (inactive); under setting [1], -1.7%. As to `Cc1c(N=C2N=C(NC(=O)c3ccc(F)cc3)c3ccccc32)c(=O)n(-c2ccccc2)n1C`, under “at 20 µM”, the inhibition is 74.4% (active). On the same count and under the same terms, the same measure for `CC(C)/C=C1\CC/C(=C\c2ccc(N(C)C)cc2)C1=O`: 37.1% (inactive); for `O=C1CCC(C(=O)Nc2cc(C(F)(F)F)ccc2-n2cncn2)=NN1`: -0.2% (inactive). Consider `COc1cc(CNCc2ccccc2Cl)ccc1OCC(=O)NC1CCCCC1`, for which the inhibition (at 20 µM) is 0.7% (inactive).
